# Data as given in PubChem BioAssay (EPA / NIEHS).
# “And” between values parts separate entries of the source, which are not always exact repeats. Equal values may be shown once. The source made the active and inactive calls. Rule for the calls: active = hit-call score of the fitted dose curve at least 0.9, where 1 is the maximum; inactive = score below 0.9.
# What was measured:
# Settings in all cases: primary human HUVEC with PBMC; actives raise or lower the signal
# [1] = read-out: Monocyte Chemoattractant Protein-1 (MCP1), CCL2 (gene 6347); experiment: BSK_LPS_MCP1: BioMAP Diversity Plus: LPS Assay for Monocyte Chemoattractant Protein-1 (MCP1) Biomarker Activity (AID 2283081);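 for AC50: co-culture stimulated with LPS; secreted MCP-1 protein quantified by ELISA in culture supernatant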
# How it was run: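 Values derive from bidirectional fitting against DMSO of ELISA-measured MCP-1 in a human primary endothelial and mononuclear cell co-culture, 24 h after chemical addition under LPS activation.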
# [2] = BSK_LPS_PGE2: BioMAP Diversity Plus: LPS Assay for Prostaglandin E2 (PGE2) Biomarker Activity (AID 2283082);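 for AC50: secreted prostaglandin E2 measured by ELISA in LPS-stimulated co-culture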
# How it was run: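 Primary human endothelial cells and blood mononuclear cells, co-cultured with LPS, receive test chemical; PGE2 ELISA follows at 24 h, with SRB-stained parallel cultures flagging cytotoxicity.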
# [3] = read-out: Macrophage colony-stimulating factor (MCSF), CSF1 (gene 1435); experiment: BSK_LPS_MCSF: BioMAP Diversity Plus: LPS Assay for Macrophage colony-stimulating factor (MCSF) Biomarker Activity (AID 2283083)
# How it was run: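 Bidirectional fit versus DMSO of ELISA-measured M-CSF in co-cultured human umbilical vein endothelial cells and PBMC, sampled 24 h after dosing.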
# [4] = read-out: Tissue Factor, F3 (gene 2152); experiment: BSK_LPS_TissueFactor: BioMAP Diversity Plus: LPS Assay for Tissue Factor Biomarker Activity (AID 2283084)
# How it was run: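 Read-out: CD142 ELISA, 24 h. System: LPS-driven human endothelial/PBMC co-culture. Analysis: up- or down-signal fitted against DMSO.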
# [5] = read-out: Tumor necrosis factor (Homo sapiens) (UniProt P01375); experiment: BSK_LPS_TNFa: BioMAP Diversity Plus: LPS Assay for Tumour Necrosis Factor alpha (TNFa) Biomarker Activity (AID 2283085);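 for AC50: TNFa protein level quantified by ELISA in the co-culture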
# How it was run: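 ELISA-based TNFa endpoint in a human endothelial–PBMC co-culture sampled 24 h post-exposure. Curves were fitted in both directions using DMSO as baseline of activity.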
# [6] = read-out: Vascular cell adhesion molecule 1 (VCAM1), VCAM1 (gene 7412); experiment: BSK_LPS_VCAM1: BioMAP Diversity Plus: LPS Assay for Vascular cell adhesion molecule 1 (VCAM1) Biomarker Activity (AID 2283086)
# How it was run: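 Measured by ELISA: VCAM-1 in LPS-activated HUVEC/PBMC co-cultures 24 h after treatment. Values reflect bidirectional fitting with DMSO as baseline.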
# CD38, CD38 (gene 952) = experiment: BSK_SAg_CD38: BioMAP Diversity Plus: SAg Assay for CD38 Biomarker Activity (AID 2283087)
# How it was run: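 Measures CD38 on a human endothelial/PBMC co-culture driven by SEB and TSST-1, 24 h after compound exposure, using ELISA with fluorescence detection; DMSO defines baseline for bidirectional curve fitting.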
# [7] = read-out: Monocyte Chemoattractant Protein-1 (MCP1), CCL2 (gene 6347); experiment: BSK_SAg_MCP1: BioMAP Diversity Plus: SAg Assay for Monocyte Chemoattractant Protein-1 (MCP1) Biomarker Activity (AID 2283090)
# How it was run: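 Values derive from bidirectional fitting of ELISA-measured MCP1 against DMSO controls. Readings were taken 24 h after dosing human vascular endothelial cells co-cultured with peripheral blood mononuclear cells under superantigen stimulation.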
# CD69, CD69 (gene 969) = experiment: BSK_SAg_CD69: BioMAP Diversity Plus: SAg Assay for CD69 Biomarker Activity (AID 2283089);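 for AC50: cell surface CD69 protein quantified by ELISA with fluorescence detection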
# How it was run: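 Endothelial/PBMC co-culture; chemical added; 24 h incubation; CD69 ELISA with fluorescence detection; bidirectional fit vs DMSO.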
# CD40, CD40 (gene 958) = experiment: BSK_SAg_CD40: BioMAP Diversity Plus: SAg Assay for CD40 Biomarker Activity (AID 2283088)
# How it was run: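 Endpoint derived by fitting increases or decreases versus DMSO controls. CD40 is detected by fluorescence ELISA in a human vascular co-culture of endothelium and PBMC at 24 h.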
# Chain of Tumor necrosis factor (Homo sapiens) (P01375 whole entry, looked up): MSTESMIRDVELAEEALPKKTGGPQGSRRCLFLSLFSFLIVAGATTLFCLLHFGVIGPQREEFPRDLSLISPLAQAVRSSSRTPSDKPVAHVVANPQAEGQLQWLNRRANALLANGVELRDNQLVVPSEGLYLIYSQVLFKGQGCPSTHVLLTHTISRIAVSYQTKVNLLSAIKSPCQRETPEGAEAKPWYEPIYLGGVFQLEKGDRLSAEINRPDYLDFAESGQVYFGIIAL
smiles,measurement,setting,value
CCN(CC)c1ccc2c(c1)Oc1cc(N(CC)CC)ccc1C21OC(=O)c2ccccc21,outcome,[1],inactive
same,outcome,[2],inactive
same,outcome,[3],inactive
same,AC50,[4],10 µM (active)
same,outcome,[5],inactive
same,outcome,[6],inactive
same,outcome,"CD38, CD38 (gene 952)",inactive
same,outcome,[7],inactive
OCCCCC(F)(F)C(F)(F)C(F)(F)C(F)(F)F,outcome,[1],inactive
same,outcome,[2],inactive
same,outcome,[3],inactive
same,outcome,[4],inactive
same,outcome,[5],inactive
same,outcome,[6],inactive
same,outcome,"CD38, CD38 (gene 952)",inactive
same,outcome,"CD69, CD69 (gene 969)",inactive
same,outcome,[7],inactive
CCN(CC)c1ccc(C=O)cc1,outcome,[1],inactive
same,outcome,[2],inactive
same,outcome,[3],inactive
same,outcome,[4],inactive
same,outcome,[5],inactive
same,outcome,[6],inactive
same,outcome,"CD38, CD38 (gene 952)",inactive
same,outcome,[7],inactive
O=C1C=CC(=O)N1c1ccc(Cc2ccc(N3C(=O)C=CC3=O)cc2)cc1,AC50,[1],14.9 µM (active)
same,AC50,[2],5.34 µM (active)
same,AC50,[3],10 µM (active)
same,AC50,[4],5.57 µM (active)
same,AC50,[5],8.82 µM (active)
same,AC50,[6],11.1 µM (active)
same,AC50,"CD38, CD38 (gene 952)",5.71 µM (active)
same,AC50,"CD69, CD69 (gene 969)",6.1 µM (active)
same,AC50,[7],6.98 µM (active)
C[Si](Cl)(Cl)CCC(F)(F)C(F)(F)C(F)(F)C(F)(F)C(F)(F)C(F)(F)F,outcome,[1],inactive
same,outcome,[2],inactive
same,outcome,[3],inactive
same,outcome,[4],inactive
same,outcome,[5],inactive
same,outcome,[6],inactive
same,outcome,"CD38, CD38 (gene 952)",inactive
same,outcome,[7],inactive
NC(O)(C(F)(F)F)C(F)(F)F,outcome,[1],inactive
same,outcome,[2],inactive
same,outcome,[3],inactive
same,outcome,[4],inactive
same,outcome,[5],inactive
same,outcome,[6],inactive
same,outcome,"CD38, CD38 (gene 952)",inactive
same,outcome,[7],inactive
O=C(O)CCC(F)(F)C(F)(F)C(F)(F)F,outcome,[1],inactive
same,outcome,[2],inactive
same,outcome,[3],inactive
same,outcome,[4],inactive
same,outcome,[5],inactive
same,outcome,[6],inactive
same,outcome,"CD38, CD38 (gene 952)",inactive
same,outcome,[7],inactive
O=S(=O)(Cl)C(F)(F)C(F)(F)C(F)(F)C(F)(F)C(F)(F)C(F)(F)C(F)(F)C(F)(F)F,outcome,[1],inactive
same,AC50,[2],46.8 µM (active) and 42.8 µM (active)
same,outcome,[3],inactive
same,outcome,[4],inactive
same,outcome,[5],inactive
same,outcome,[6],inactive
same,outcome,"CD38, CD38 (gene 952)",inactive
same,outcome,[7],inactive
Cc1cnccn1,outcome,[1],inactive
same,outcome,[2],inactive
same,outcome,[3],inactive
same,outcome,[4],inactive
same,outcome,[5],inactive
same,outcome,[6],inactive
same,outcome,"CD38, CD38 (gene 952)",inactive
same,outcome,"CD69, CD69 (gene 969)",inactive
same,outcome,[7],inactive
O=C(O)C(F)(F)C(F)(F)C(F)(F)C(F)(F)C(F)(F)C(F)(F)C(F)F,outcome,[1],inactive
same,outcome,[2],inactive
same,outcome,[3],inactive
same,outcome,[4],inactive
same,outcome,[5],inactive
same,outcome,[6],inactive
same,outcome,"CD38, CD38 (gene 952)",inactive
same,outcome,"CD69, CD69 (gene 969)",inactive
same,outcome,[7],inactive
CCN=C1C=CC(=C(c2ccc(N(CC)CC)cc2)c2ccc(N(CC)CC)cc2)c2ccccc21,AC50,[1],261 nM (active) and 1.13 µM (active)
same,AC50,[2],3.95 µM (active) and 2.66 µM (active)
same,AC50,[3],1.72 µM (active) and 1.53 µM (active)
same,AC50,[4],1.6 µM (active) and 1.55 µM (active)
same,AC50,[5],501 nM (active) and 519 nM (active)
same,AC50,[6],1.42 µM (active) and 1.55 µM (active)
same,AC50,"CD38, CD38 (gene 952)",713 nM (active) and 470 nM (active)
same,AC50,"CD69, CD69 (gene 969)",1.34 µM (active) and 765 nM (active)
same,AC50,[7],762 nM (active) and 1.25 µM (active)
Cc1cc(O)c(C(C)(C)C)cc1C(C)(C)C,AC50,[1],9.04 µM (active)
same,outcome,[2],inactive
same,AC50,[3],5.29 µM (active)
same,AC50,[4],5.3 µM (active)
same,AC50,[5],9.79 µM (active)
same,AC50,[6],5.9 µM (active)
same,AC50,"CD38, CD38 (gene 952)",10.1 µM (active)
same,AC50,"CD69, CD69 (gene 969)",5.18 µM (active)
same,AC50,[7],7.3 µM (active)
OCC(F)(F)C(F)(F)C(F)(F)CO,outcome,[1],inactive
same,outcome,[2],inactive
same,outcome,[3],inactive
same,outcome,[4],inactive
same,outcome,[5],inactive
same,outcome,[6],inactive
same,outcome,"CD38, CD38 (gene 952)",inactive
same,outcome,[7],inactive
CC1=CC2C3C=CC(C3)C2C1C (stereo unspecified),outcome,[1],inactive
same,outcome,[2],inactive
same,outcome,[3],inactive
same,outcome,[4],inactive
same,AC50,[5],31.3 µM (active)
same,outcome,[6],inactive
same,outcome,"CD38, CD38 (gene 952)",inactive
same,outcome,"CD69, CD69 (gene 969)",inactive
same,outcome,[7],inactive
O=C(O)CCC(F)(F)C(F)(F)C(F)(F)C(F)(F)C(F)(F)C(F)(F)C(F)(F)F,outcome,[1],inactive
same,outcome,[2],inactive
same,outcome,[3],inactive
same,outcome,[4],inactive
same,outcome,[5],inactive
same,outcome,[6],inactive
same,outcome,"CD38, CD38 (gene 952)",inactive
same,outcome,"CD69, CD69 (gene 969)",inactive
same,outcome,[7],inactive
O=C=Nc1cccc2c(N=C=O)cccc12,outcome,[1],inactive
same,outcome,[2],inactive
same,outcome,[3],inactive
same,outcome,[4],inactive
same,outcome,[5],inactive
same,outcome,[6],inactive
same,outcome,"CD38, CD38 (gene 952)",inactive
same,outcome,"CD40, CD40 (gene 958)",inactive
same,outcome,[7],inactive
Cc1ccc(O)c(-n2nc3ccccc3n2)c1,outcome,[1],inactive
same,outcome,[2],inactive
same,outcome,[3],inactive
same,outcome,[4],inactive
same,AC50,[5],1.8 µM (active)
same,outcome,[6],inactive
same,outcome,"CD38, CD38 (gene 952)",inactive
same,outcome,"CD69, CD69 (gene 969)",inactive
same,outcome,[7],inactive
